In PubChem BioAssay (NCATS) one finds activation, viability and Potency data, which are given here for 4 compounds.

Assay [1] has as its target Cellular tumor antigen p53 (Homo sapiens) (UniProt P04637). Nature of the assay: Primary qHTS for small molecule compounds that upregulate eGFP-tagged delta133p53alpha (in N-terminal) cells. (AID 2060322).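 Also: cells pre-induced with doxycycline then dosed without doxycycline; series mostly up to about 56 µM; 0% = DMSO vehicle and 100% = reference activator; nearly all actives have a fitted effect of over 75% in size.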 The settings on record: NCI-H358 eGFP-delta133p53alpha fluorescence, 24 h; activation: hits give high values. Summed up: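 NCI-H358 cells pre-induced 24 h with 10 ng/ml doxycycline for eGFP-delta133p53alpha, plated dox-free and exposed 24 h at 37C to titrated compounds. Fixed, Hoechst-stained; gated GFP peak intensity by laser scanning cytometry, normalized to DMSO (0%) and 57.5 uM 5-azacytidine (100%).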
Background: Quantitative high-throughput screening tests each substance at several concentrations.

Assay [2] can be described thus: BET inhibitor-based combinations targeting novel dependencies in MECOM-rearranged (r) AML: SET-2 cell line (AID 2202231). Also: nearly all actives have a fitted effect of over 35% in size. Also: potency is read from the fitted curve at half-maximal effect.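 As to viability: plate controls were DMSO treated cells for no effect and wells without cells for full effect.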 The settings on record: SET-2 AML cells viability, CellTiter-Glo luminescence, 48 h; viability: hits give low values, concentration not given here. Summed up:
(§1)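 Here, 11-point titrations of each agent were applied to 500 seeded cells and incubated 48 hr; CellTiter-Glo signal, scaled against DMSO and empty wells, was integrated as AUC, then Z-scored within the individual line.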
In general terms: In ATP-based viability assays light output follows the ATP content of the culture.

Assay [3] can be described thus: BET inhibitor-based combinations targeting novel dependencies in MECOM-rearranged (r) AML: OCI-AML3 cell line (AID 2202232). Also: nearly all actives have a fitted effect of over 35% in size. Also: potency is read from the fitted curve at half-maximal effect. The settings on record: Potency: OCI-AML3 viability. A digest of the protocol: as §1
Assay [4] in a line: BET inhibitor-based combinations targeting novel dependencies in MECOM-rearranged (r) AML: MV-4-11 cell line (AID 2202233). Also: nearly all actives have a fitted effect of over 45% in size. Also: potency is read from the fitted curve at half-maximal effect. A digest of the protocol: (§2)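 Normalized to DMSO and empty-well controls, the luminescence data from CellTiter-Glo after 48 hr drug exposure were fitted across 11 concentrations. Reported metrics are area under the dose-response curve and its Z-transformed form.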

Assay [5] in a line: BET inhibitor-based combinations targeting novel dependencies in MECOM-rearranged (r) AML: HNT-34 cell line (AID 2202234). Also: nearly all actives have a fitted effect of over 35% in size. Also: potency is read from the fitted curve at half-maximal effect. A digest of the protocol:
as §2

Assay [6] in a line: BET inhibitor-based combinations targeting novel dependencies in MECOM-rearranged (r) AML: AML-191 cell line (AID 2202236; also: nearly all actives have a fitted effect of over 35% in size; also: potency is read from the fitted curve at half-maximal effect). Summed up: as §1
Assay [7] can be described thus: BET inhibitor-based combinations targeting novel dependencies in MECOM-rearranged (r) AML: AML-194 cell line (AID 2202237; also: nearly all actives have a fitted effect of over 40% in size; also: potency is read from the fitted curve at half-maximal effect). Summed up: as §1

As usually defined, the viability is a read-out of living cells in per cent, often relative to untreated cells.

Molecules are shown by their SMILES. Records with an inconclusive call do not appear. Active and inactive are the calls of the source. Calls follow the shape of the dose curve; as a rule, active = well fitted curve in the direction sought with a large enough effect; inconclusive = small, poorly fitted or top-dose-only effect, or another doubt; inactive = no such curve, though single readings can be large; an effect the other way counts as inactive or inconclusive.

Sequence of Cellular tumor antigen p53 (Homo sapiens) (P04637 whole entry, looked up): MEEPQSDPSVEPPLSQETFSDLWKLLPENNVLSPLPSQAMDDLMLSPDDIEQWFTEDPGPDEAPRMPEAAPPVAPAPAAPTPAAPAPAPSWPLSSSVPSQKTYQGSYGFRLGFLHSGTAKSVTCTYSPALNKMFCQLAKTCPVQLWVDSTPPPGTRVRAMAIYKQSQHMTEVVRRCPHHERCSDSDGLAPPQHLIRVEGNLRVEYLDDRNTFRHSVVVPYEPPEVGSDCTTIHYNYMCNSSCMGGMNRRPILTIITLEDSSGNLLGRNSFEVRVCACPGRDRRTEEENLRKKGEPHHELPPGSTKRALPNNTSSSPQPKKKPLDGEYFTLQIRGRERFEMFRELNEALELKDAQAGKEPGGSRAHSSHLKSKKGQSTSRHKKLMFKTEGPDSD

With `NC(=O)c1ccc(-c2nc(-c3ccc4c(c3)OCO4)c(-c3ccccn3)[nH]2)cc1`, in assay [1], the activation is -10.5% (inactive). For the same compound, the viability in assay [2] was 112% (inactive). Further, the Potency entry in assay [3], in assay [4], in assay [5], in assay [6] and in assay [7] was “inactive” in each case.
On to `CC(C(C)N1CC(=O)NC(=O)C1)N1CC(=O)NC(=O)C1` (stereo not given), for which the activation in assay [1] was 25.1% (inactive). In addition, in assay [2], the viability is 107% (inactive). Moreover, the Potency in assay [3] is 5900 nM (active); in assay [4], 1180 nM (active); in assay [6] it was 9340 nM (active). Further, the Potency entry in assay [7] is “inactive”.
For the compound `COc1cc([C@@H]2c3cc4c(cc3[C@H](O)[C@H]3COC(=O)[C@H]23)OCO4)cc(OC)c1OC`, the activation in assay [1] was 24.1% (inactive). The Potency in assay [2] was 37.2 nM (active); in assay [3], 37.2 nM (active); in assay [4] it was 41.7 nM (active); in assay [6], 37.2 nM (active).
Turning to `CN[C@@H]1CN(c2ccc3c(=O)c(C(=O)O)cn(-c4nccs4)c3n2)C[C@@H]1OC`, the activation in assay [1] is 8.83% (inactive). For the same compound, the Potency in assay [2] is 3230 nM (active); in assay [3], 1150 nM (active); in assay [4] it was 323 nM (active); in assay [5], 1150 nM (active); in assay [6], 1820 nM (active); in assay [7] it was 1290 nM (active).
